In PubChem BioAssay (Tox21):
Results filed as inconclusive are left out. Where a call stands in place of a potency, no number is given. A number with no mark means an inactive call. Activity calls are given as the source filed them. The call rests on the fitted dose curve.

Assay: qHTS assay to identify small molecule agonists of the endoplasmic reticulum stress response signaling pathway - cell viability counter screen (AID 1159517); further: nearly all actives have a fitted effect of over 50% in size
Details: ESRE-bla HeLa viability, CellTiter-Glo luminescence, 5 h; series mostly up to 61 µM; activity change, negative = cytotoxicity: at the top concentration
Description: U.S. Tox21 Program National Center for Advancing Translational Sciences [NCATS] NIH Chemical Genomics Center [NCGC] U.S. Environmental Protection Agency [EPA] National Institutes of Environmental Health Sciences [NIEHS] National Toxicology Program [NTP] U.S. Food and Drug Administration [FDA] Tox21 Assay Overview: Endoplasmic Reticulum (ER) plays an important role in cellular signaling, protein folding/maturation, stress response, lipid biosynthesis, calcium storage and release etc. Under stress conditions, proteins in ER misfold or unfold, and leading to the expression of ER stress responsive genes. ER stress has been associated with a variety of pathophysiological conditions such as cancer, inflammation, neurodegenerative diseases, diabetes, ischemic heart disease etc. To identify the compounds that induce ER stress response, an ER stress reporter cell line, CellSensor ESRE-bla HeLa (Life Technologies, Carlsbad, CA) containing a beta-lactamase reporter gene under control of the Endoplasmic reticulum Stress Response Element (ESRE) was used to screen Tox21 10K compound library. The cytotoxicity of the Tox21 compound library against the ESRE-bla HeLa cell line was tested in parallel by measuring cell viability using the CellTiter-Glo assay in the same wells.
Tox21 Assay Protocol Summary: ESRE-bla HeLa cells were dispensed at 1,500 cells/6 uL of assay medium per well into black wall/clear-bottom 1536-well plates using a Multidrop Combi (ThermoFisher Scientific, Waltham, MA) dispenser. After the assay plates were incubated at 37 C and 5% CO2 for an overnight, 23 nL of compounds dissolved in DMSO, positive controls or DMSO only was transferred to the assay plate by a Pintool station (Kalypsys, San Diego, CA). The assay plates were incubated at 37 C and 5% CO2 for 5 hr. One uL of LiveBLAzer B/G FRET substrate (Life Technologies) was added using a FRD (Flying Reagent Dispenser, Aurora Discovery, San Diego, CA) and the plates were incubated at room temperature for 2 hr. Fluorescence intensity (405 nm excitation, 460 nm and 530 nm emissions) was measured using an Envision plate reader (PerkinElmer, Shelton, CT). For cytotoxicity, 4 ul/well of CellTiter-Glo reagent was added into the assay plates using an FRD. After 30 min incubation at room temperature, the luminescence intensity was measured using a ViewLux plate reader (PerkinElmer).

SMILES | Potency | activity change, negative = cytotoxicity [%]
C[C@]12CC[C@@H]3c4ccc(O)cc4CC[C@H]3[C@@H]1CCC2=O | inactive | –
COCC(C)N (stereo not given) | inactive | –
CCCCCCCCOc1ccc(C(=O)c2ccccc2)c(O)c1 | inactive | –
O=[N+]([O-])c1ccc(O)cc1 | inactive | –
CC(O)COc1ccccc1 (stereo not given) | inactive | –
CCCCCCCCCCCCCCCCCC(=O)OCC(O)CO (stereo not given) | inactive | –
CCCCC/C(C=O)=C\c1ccccc1 | inactive | –
CCN(CC)CCOC(=O)c1ccc(N)cc1 | inactive | –
CC(C)=CCC/C(C)=C/CO | – | 10.3
Cc1cccc2ccccc12 | inactive | –
Cn1cnc2c1c(=O)[nH]c(=O)n2C | inactive | –
CN/C(=C\[N+](=O)[O-])NCCSCc1ccc(CN(C)C)o1 | inactive | –
CN(C)Cc1cc(CN(C)C)c(O)c(CN(C)C)c1 | inactive | –
N[C@@H](Cc1c[nH]c2ccccc12)C(=O)O | inactive | –
COC(=O)c1ccc(C=O)cc1 | inactive | –
CC(=O)OC/C=C(C)/C=C/C=C(C)/C=C/C1=C(C)CCCC1(C)C | inactive | –
O=c1c(-c2ccc(O)cc2)coc2cc(O)cc(O)c12 | inactive | –
Nc1ccc(N=Nc2ccccc2)c(N)n1 | inactive | –
C=C(C)C(N)=O | inactive | –
Cc1cccc(C)c1O | inactive | –

SMILES | Potency | activity change, negative = cytotoxicity [%]
O=C(O)CN(CC(=O)O)CC(=O)O | inactive | –
NCCNc1cccc2ccccc12 | inactive | –
C[C@]12C=CC(=O)C=C1CC[C@@H]1[C@@H]2C(=O)C[C@@]2(C)[C@H]1CC[C@]2(O)C(=O)CO | inactive | –
CCCCCCCCCCCCCC(=O)OC(C)C | inactive | –
CCCCOCCOCCOC(C)=O | inactive | –
c1ccc2[nH]c(-c3cscn3)nc2c1 | inactive | –
COc1ccccc1NC(=O)CC(C)=O | inactive | –
O=c1cc[nH]c(=O)[nH]1 | inactive | –
CCCCOCCOCCSC#N | inactive | –
COCCOCCOC | inactive | –
C[C@]12C[C@H](O)[C@H]3[C@@H](CCC4=CC(=O)CC[C@@]43C)[C@@H]1CC[C@@H]2C(=O)CO | inactive | –
Oc1cccc(O)c1 | inactive | –
O=C(O)Cc1cccc2ccccc12 | inactive | –
CC(C)(C)CC(C)(C)c1ccc(O)c(-n2nc3ccccc3n2)c1 | inactive | –
NC(=O)N1c2ccccc2C=Cc2ccccc21 | inactive | –
CC(=O)/C=C/C1=C(C)CCCC1(C)C | inactive | –
COc1ccc(C(=O)c2ccccc2)c(O)c1 | inactive | –
CCc1cc(C(N)=S)ccn1 | inactive | –
OCCCc1ccccc1 | inactive | –
C1CNCCN1 | inactive | –
